Screening results: PubChem, National Center for Advancing Translational Sciences (NCATS)
BAZ2B block – BAZ2B (human) inhibition. Q9UIF8. AlphaScreen BAZ2B-H3K14Ac peptide displacement. Potency, µM (doses to about 114 µM), without a hit: top-dose activity change, negative = inhibition, actives largely listed as inhibitors. 360,000 compounds, 4.4% hits. AID 504333; note: % is set by controls: 0 for no effect and ±100 for the full control effect; nearly all actives have a fitted effect of over 60% in size
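Compounds, titrated to a top concentration of 110 uM, were incubated 30 min at room temperature with preformed BAZ2B/acetyl-K14 H3 peptide complex (50 nM each). Proximity signal was measured by AlphaScreen after 20 min with beads.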
JMJD2A Tudor inh – JMJD2A Tudor domain (human) inhibition. O75164. 390,000 compounds, 4.4% hits. AlphaScreen JMJD2A-Tudor / H3K4me3 peptide binding. Potency, µM (top dose mostly 114 µM), without a hit: top-dose activity change, negative = inhibition, actives largely listed as inhibitors; note: % is set by controls: 0 for no effect and ±100 for the full control effect; nearly all actives have a fitted effect of over 50% in size
Sfp PPTase inh – blocks B. subtilis Sfp PPTase activity; Biochemical Sfp PPTase activity, qHTS; AID 1490; Potency, µM, inactives show largest response in the series, negative = inhibition, actives largely listed as inhibitors; 310,000 compounds, 3.5% hits; Q9F4F7;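 note: the enzyme is Sfp with the accession as filed and its product quenches rhodamine fluorescence; 0% = enzyme reaction without inhibitor and -100% = no enzyme wells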
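Fluorescence-quenching assay with 15 nM Sfp, 5 uM rhodamine-CoA and 12.5 uM BHQ-2-labelled ybbR peptide in pH 7.6 Hepes/MgCl2 buffer. Enzyme was pre-incubated with compound for 15 min at room temperature. Rate was taken from the 30-min fluorescence change (525/598 nm).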
G9a inh – G9a (human) methyltransferase inhibition; G9a H3K9 monomethylation, AlphaScreen, 2 h; AID 504332; 350,000 compounds, 8.8% hits; Q96KQ7; Potency, µM (titrated, usually from 102 µM), for the others: top-dose activity, negative = inhibition, most hits filed as inhibitors; note: % is set by controls: 0 for no effect and ±100 for the full control effect; nearly all actives have a fitted effect of over 75% in size
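G9a (20 nM) preincubated 15 min RT with compounds, then 500 nM biotinylated H3K9 peptide and 20 uM SAM added; 2 h RT reaction. Monomethyl-H3K9 product detected by AlphaScreen with anti-H3K9me1 antibody, streptavidin donor and anti-rabbit IgG acceptor beads.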
HP1b binding inh – inhibitors of HP1-beta chromodomain binding to methylated histone tails; P83916; AlphaScreen HP1-beta / biotin-H3K9me3 peptide binding; Potency, µM (series often up to 114 µM), inactives show top-dose activity change, negative = inhibition, hits mostly inhibitors; 390,000 compounds, 0.56% hits; AID 540317; note: nearly all actives have a fitted effect of over 70% in size
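HP1-beta protein (50 nM final) preincubated 30 min at room temperature with biotinylated H3(1-18)K9me3 peptide (50 nM) in PBS pH 7.4, 0.01% Tween-20, then compound added for 30 min. AlphaScreen streptavidin donor/nickel chelate acceptor beads (10 ug/mL final), 30 min dark, luminescence read.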
Starred values were filed as active, the others as inactive; u = inconclusive; x = no result shown; [ ] = dose if it differs, or a comment. Compounds with a hit are over-represented: about 12% of the library has one in this group of screens. Calls come from the whole dose curve; as a rule, active = well fitted curve in the direction sought with a large enough effect; inconclusive = small, poorly fitted or top-dose-only effect, or another doubt; inactive = no such curve, though single readings can be large; an effect the other way counts as inactive or inconclusive. Potency is the fitted concentration of half-maximal effect.

SMILES	BAZ2B block	JMJD2A Tudor inh	Sfp PPTase inh	G9a inh	HP1b binding inh
O=c1oc2cc(O)ccc2cc1-c1nc2c(s1)CCc1ccccc1-2	32.0%	51.7%	56.2µM*	55.3%[59 µM]	77.1%
CS(=O)(=O)NN1C(=O)c2ccccc2NC1c1cccs1 (configuration not stated)	12.0%	3.55µM*	20.0%	-34.5%	7.5%
CCCC(=O)Nc1ccc(N2CCCCC2)cc1	-11.7%	-7.5%[11.4 µM]	-4.1%	u	-5.0%
COc1ccc(NC(=O)CSc2n[nH]c(-c3ccccn3)n2)cc1	3.55µM*	3.98µM*	-13.4%	-3.1%	35.5%
CCCCn1c(SCC(=O)NCc2ccco2)nc2ccccc2c1=O	-2.2%	-19.5%	8.6%	-67.9%	23.8%
Cc1cccc(NC(=O)Cn2c(=O)n(CCC(=O)N3CCc4ccccc4C3)c(=O)c3ccccc32)c1	-1.8%	-23.5%	x	-9.2%[59 µM]	1.4%
Cc1ccc(NC(=O)CSc2nc3ccccc3n2CC(=O)N(C)C2CCCCC2)cc1C	u	-0.3%	x	6.6%[59 µM]	35.3%
CCCCC(=O)Nc1ccc2c(c1)nc1n2CCN(CCOC)C1	-11.3%	-26.5%	10.4%	31.6µM*	49.5%
COc1ccc2[nH]c(I)c(CCNC(C)=O)c2c1	x	x	11.1%	x	x
CC(=O)NC(=S)Nc1ccc(NC(=S)NC(=O)/C=C/c2ccco2)cc1	u	u	-22.6%	39.8µM*	10.8%
O=C1CCC(=O)c2oc3ccccc3c2N1	-3.8%	-8.8%	11.9%	8.6%	20.7%
CN1CCN(/N=C/c2ccc(-c3ccccc3)cc2)CC1	22.1%	39.8µM*	-14.2%	70.8µM*	u
Cc1ccc(S(=O)(=O)CCC(=O)Nc2nc(-c3ccccn3)cs2)cc1	u	89.1µM*	x	15.2%[12.7 µM]	43.5%
CC(=O)Nc1ccc(NC(=O)c2ccccc2Nc2ccccc2)cc1	-13.8%	-11.3%	4.9%	50.1µM*	9.1%
Fc1ccc(-n2ncc3c(N4CCN(Cc5ccccc5)CC4)ncnc32)cc1	-1.7%	0.6%	x	2.9%[59 µM]	31.0%
COC(=O)[C@@H]1C[C@@]2(O)[C@H](O)[C@H](O)[C@H](O)C[C@H]2N1Cc1ccc(N2CCOCC2)cc1	x	x	4.7%	x	x
CC(=O)N(c1ccc2oc(=O)sc2c1)S(=O)(=O)c1ccc(C(=O)O)cc1	-14.5%	-24.5%	56.2µM*	17.8µM*	10.7%
CCOC(=O)c1cnc(-n2cc(C)cn2)nc1NCc1ccc2c(c1)OCO2	u	u	79.4µM*	1.2%[12.7 µM]	34.3%
CCOC(=O)C1CCN(C(=O)CCc2nc3sc4c(c3c(=O)[nH]2)CCCC4)CC1	u	u	x	50.1µM*	14.5%
COc1ccc2nc3c(cc2c1)Cn1c-3nc2ccccc2c1=O	x	2.8%	5.7%	x	3.2%
O=C(COc1ccc(Br)cc1)N1CCc2ccccc21	3.2%	6.5%	0.8%	70.8µM*	31.6%
Cc1ccc(NC(=S)N/N=C2\CC3CC=CC23)c(C)c1 (configuration not stated)	-33.8%	u	31.6µM*	u	-8.0%
CCOC(=O)[C@@H]1[C@H]2COc3ccc(Br)cc3[C@@H]2N2C(=O)N(c3ccc(C)cc3)C(=O)[C@@]12C	x	-30.7%	x	x	17.1%
O=S(=O)(c1cccc(Cl)c1)N1CN(CC2CCCO2)c2nc3ccccc3nc21 (configuration not stated)	u	-29.0%	2.3%	x	18.0%
Cc1cc(C)c(NC(=O)C2CCN(c3nc4ccccc4n4cccc34)CC2)c(C)c1	-29.5%	u	x	u	-1.4%
SMILES	BAZ2B block	JMJD2A Tudor inh	Sfp PPTase inh	G9a inh	HP1b binding inh
O=C(NCC(c1ccco1)N1CCc2ccccc2C1)C(=O)Nc1ccccc1 (configuration not stated)	0.7%	-12.3%	x	50.1µM*	7.9%
Oc1c(Cl)cc(Cl)cc1/C=N/c1nccs1	-1.5%	-17.8%	50.1µM*	8.91µM*	15.8%
CC1(C)CN=c2s/c(=C\c3ccc(Cl)cc3)c(=O)n2C1	u	-9.6%	-8.0%	70.8µM*	13.5%
NC(=O)C1(S(=O)(=O)c2ccccc2)CCCCC1	-2.7%	0.0%	9.3%	-5.1%[59 µM]	21.2%
COc1cc2cccc(OC)c(=O)c2c(O)c1OC	-24.9%	-11.1%	10.4%	u	17.0%
Cc1cc(Cl)ccc1N=c1ssnc1Cl	8.91µM*	79.4µM*	7.08µM*	1.78µM*	22.4µM*
Cc1ccc(NCc2ccc(Cl)nc2)c(NCc2ccc(Cl)nc2)c1	35.5µM*	-31.9%	7.2%	35.5µM*	-0.7%
CC(Sc1nnc(-c2ccncc2)n1-c1ccc(F)cc1)C(=O)NC1CC1 (configuration not stated)	-3.0%	7.0%	x	-4.7%[12.7 µM]	37.3%
Cc1cc(NC(=O)CCN2CCC(C(N)=O)CC2)ccc1Br	-5.1%	-11.8%	10.3%	10.7%[59 µM]	12.1%
Cc1cc(C)cc(NC(=O)Cn2c(=O)n(Cc3ccco3)c(=O)c3oc4ccccc4c32)c1	-19.8%	-11.4%	x	0.9%[59 µM]	38.4%
O=S1(=O)N=C(Nc2cccc(C(F)(F)F)c2)c2ccccc21	-0.1%	11.7%	x	0.0%[59 µM]	23.7%
CC1(C(=O)N/N=C/c2ccc3c(c2)OCO3)CC1(Br)Br (configuration not stated)	-36.5%	-3.2%	4.3%	u	44.0%
COc1ccc(-c2nc(SCC(=O)NC(C)CCc3ccccc3)n[nH]2)cc1 (configuration not stated)	8.1%	-27.9%	x	12.5%[59 µM]	17.6%[57 µM]
O=C(O)C1Oc2cc3ccccc3cc2O1	-23.4%	u	16.9%	44.7µM*	u
CCC(=O)N1CCc2cc(Br)cc(S(=O)(=O)CCC(=O)NCc3ccccc3)c21	2.0%	-5.1%	x	5.3%[59 µM]	24.7%
CCOc1ccc(C(=O)Nc2cccc(C(=O)O)c2)cc1Cl	-8.8%	-2.8%	8.1%	-31.2%	12.3%
COc1cc(OC)cc(C(=O)Nc2nc(-c3nnn(-c4ccc(F)c(Cl)c4)c3C)ns2)c1	-25.9%	-11.4%	x	-13.0%[59 µM]	3.2%
CCOC(=O)C1CCCN(C(=O)COC(=O)c2ccc(C#N)cc2)C1 (configuration not stated)	-8.6%	8.1%	-5.2%	u	21.8%
CC(C)CC(=O)N1CCN(Cc2cccc(F)c2)CC1	56.2µM*	4.47µM*	-16.5%	-45.6%[12.7 µM]	u
CC(=O)c1ccc(NC2=C(N3CCOCC3)C(=O)c3ccccc3C2=O)cc1	28.2µM*	39.8µM*	-5.7%	x	28.2µM*
O=C(CSc1nnc(CNC(=O)c2c(F)cccc2Cl)o1)Nc1ccccc1F	-12.2%	0.3%	x	-26.9%[59 µM]	25.3%
O=c1c2ccccc2sn1-c1ccc(S(=O)(=O)N2CCOCC2)cc1	x	50.1µM*	x	x	u
